The list is not random: actives were taken first. Their share in the collection is about 2.8%.
Six1-Eya2 inh – inhibitors of human Six1/Eya2 interaction | Q15475+O00167 | AlphaScreen GST-Six1/His-Eya2 binding, biochemical; stronger effect = lower value | activity change, % (concentration not given with the values) | hit rate 0.56% among 360,000; in the data active = activity change below about -65%; inconclusive = mostly about -30% to -63%
Target sequence (O00167 whole entry, looked up): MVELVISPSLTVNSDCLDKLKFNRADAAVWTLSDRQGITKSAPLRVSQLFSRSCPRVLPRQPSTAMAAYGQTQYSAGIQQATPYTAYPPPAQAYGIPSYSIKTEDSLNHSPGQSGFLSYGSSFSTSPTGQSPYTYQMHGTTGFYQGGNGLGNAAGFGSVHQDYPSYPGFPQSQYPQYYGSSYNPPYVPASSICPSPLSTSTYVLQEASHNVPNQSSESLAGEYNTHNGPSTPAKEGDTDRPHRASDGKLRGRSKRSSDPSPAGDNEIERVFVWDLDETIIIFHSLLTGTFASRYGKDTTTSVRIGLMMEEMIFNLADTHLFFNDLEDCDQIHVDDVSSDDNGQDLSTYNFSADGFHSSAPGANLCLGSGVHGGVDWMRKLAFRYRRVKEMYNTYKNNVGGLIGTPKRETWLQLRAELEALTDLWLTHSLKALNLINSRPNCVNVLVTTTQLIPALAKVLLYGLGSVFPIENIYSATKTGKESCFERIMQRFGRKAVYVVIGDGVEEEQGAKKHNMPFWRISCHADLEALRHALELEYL
Target sequence (Q15475 whole entry, looked up): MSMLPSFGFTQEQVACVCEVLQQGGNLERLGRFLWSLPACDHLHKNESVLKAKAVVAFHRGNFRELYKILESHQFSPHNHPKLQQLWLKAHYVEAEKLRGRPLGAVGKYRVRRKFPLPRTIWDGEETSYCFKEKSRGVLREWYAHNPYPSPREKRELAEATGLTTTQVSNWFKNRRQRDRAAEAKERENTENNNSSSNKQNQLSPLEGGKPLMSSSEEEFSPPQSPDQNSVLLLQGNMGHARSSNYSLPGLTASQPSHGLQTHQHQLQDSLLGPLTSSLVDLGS
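AlphaScreen with GST-Six1 and His-Eya2 (5X mix: 250 nM and 500 nM), glutathione donor and nickel acceptor beads; buffer 50 mM Tris pH 8.0, 300 mM NaCl, 1 mM TCEP; 1 h at 37 C in the dark.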
S2 tox – viability counter-screen for ATXN expression inhibitors | Potency, µM (titrated, usually from 56.7 µM), usual class: cytotoxic | S2 cells (HEK-293 line with an ATXN2-luciferase reporter) viability, CellTiter-Fluor protease fluorescence, 24 h | hit rate 0.49% among 400,000; also: nearly all actives have a fitted effect of over 40% in size
HepG2 viability – kills HepG2 cells in TGF-b inhibitor counter-screen | HepG2 CAGA-GFP viability, ATP luminescence, 18 h | Potency, µM (highest dose often 46.1 µM), actives largely listed as cytotoxic | hit rate 0.76% among 410,000 | AID 588856
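CellTiter-Glo luminescence gave cytotoxicity after 18 hours at 37 degrees C. The cells were HepG2 CAGA-GFP in 1% FBS DMEM, stimulated with 500 pg/mL TGF-beta after compound addition. %Activity was normalised to no-cell wells (complete cell-killing) and DMSO (no toxicity), and curves were fitted and classified.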
ATXN2 expr inh – ATXN2 expression inhibition; Potency, µM (highest dose often 57 µM), most hits filed as inhibitors; HEK-293 ATXN2-luciferase reporter, luminescence, 24 h; hit rate 0.72% among 360,000; also: nearly all actives have a fitted effect of over 55% in size
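ATXN2-luciferase reporter cells (luciferase flanked by upstream and downstream ATXN2 gene portions) were treated 24 h at 37 °C with compounds at up to 57 uM. SteadyGlo luminescence gave expression; GF-AFC fluorescence gave viability.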
TGFb SMAD3 inh – inhibitors of TGF-b signaling; hit rate 1.2% among 410,000; HepG2 CAGA-GFP TGF-b/SMAD3 reporter, GFP fluorescence, 18 h; TGF-beta stimulated, 500 pg/mL final; Potency, µM (top dose mostly 46.1 µM), usual class: inhibitors; AID 588855; also: nearly all actives have a fitted effect of over 65% in size
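Cell-based qHTS in HEPG2 carrying a CAGA-GFP Smad reporter; compounds added before 500 pg/mL final TGF-beta, 18 h incubation at 37 degrees C, GFP fluorescence quantified per cell by imaging cytometry.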
CtBP-E1A blk – blocks the CtBP interaction with E1A. AlphaScreen GST-E1A/His-CtBP binding, 1536-well; stronger effect = lower value. activity change, % (test concentration not listed). hit rate 0.49% among 340,000. AID 651724; in the data active = activity change below about -65%; inconclusive = mostly about -30% to -63%
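Steps: dispense buffer (Tris pH 8.0, NaCl 300 mM, TCEP 1 mM, BSA, Tween 20); add 5X protein mix (GST-E1A, His-CtBP, 125 nM each); pin 23 nL compound; 2 h at 37 °C, dark; add 5X beads (50 ug/mL); 1 h; read.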
A number is an active result; ! = not confirmed by another sample. Unless noted, calls follow the shape of the dose curve; as a rule, active = well fitted curve in the direction sought with a large enough effect; inconclusive = small, poorly fitted or top-dose-only effect, or another doubt; inactive = no such curve, though single readings can be large; an effect the other way counts as inactive or inconclusive.

How did CCN1CCN(Cc2ccc(NC(=O)c3ccc(C)c(/C=C/c4cnc(Nc5cc(N6CCNCC6)nc(C)n5)cn4)c3)cc2C(F)(F)F)CC1 do in these assays?
Six1-Eya2 inh: inactive; S2 tox: inactive; HepG2 viability: 17.8µM; ATXN2 expr inh: 12.6µM!; TGFb SMAD3 inh: inconclusive; CtBP-E1A blk: inactive

How did Cc1ccc(-c2nc3ccccc3[nH]2)cc1NC(=O)COc1ccccc1[N+](=O)[O-] do in these assays?
HepG2 viability: inactive; TGFb SMAD3 inh: 11.2µM

What do the screens show for `CCc1ccc(C2c3c(-c4ccccc4O)n[nH]c3C(=O)N2Cc2ccncc2)cc1` (stereo not drawn)?
S2 tox: 25.1µM; HepG2 viability: inactive; ATXN2 expr inh: inactive; TGFb SMAD3 inh: inconclusive

What do the screens show for `O=C(O)c1ccc2nc(-c3cc4cccc(O)c4oc3=O)[nH]c2c1`?
HepG2 viability: 8.91µM

How did CCn1c2ccccc2c2cc(N)ccc21 do in these assays?
Six1-Eya2 inh: inactive; S2 tox: inconclusive; HepG2 viability: inactive; ATXN2 expr inh: inactive; TGFb SMAD3 inh: inactive; CtBP-E1A blk: inactive

Results for CCCCNc1c(-c2ccc(OC)c(SC3CCCCC3)c2)nc2cnccn12 ?
Six1-Eya2 inh: inactive; HepG2 viability: 11.2µM; ATXN2 expr inh: inconclusive; TGFb SMAD3 inh: inconclusive

Results for COc1ccc(CC(N)c2csc(NC(=O)CCc3ccccc3)n2)cc1 (stereo not drawn) ?
Six1-Eya2 inh: inactive; S2 tox: inactive; HepG2 viability: inactive; ATXN2 expr inh: inconclusive; TGFb SMAD3 inh: inconclusive; CtBP-E1A blk: inactive

Results for Cc1ccc(-c2nnc(Nc3ccc(Cl)c(Cl)c3)c3ccccc23)cc1S(=O)(=O)NCCO ?
S2 tox: inconclusive; HepG2 viability: inactive; ATXN2 expr inh: inconclusive; TGFb SMAD3 inh: 11.2µM

Results for C=Cc1ccc(N=Cc2ccc(N(C)C)cc2)cc1 ?
HepG2 viability: inactive; TGFb SMAD3 inh: inactive

Results for Nc1cccc2nsnc12 ?
Six1-Eya2 inh: inactive; S2 tox: inactive; HepG2 viability: inactive; ATXN2 expr inh: inactive; TGFb SMAD3 inh: inactive; CtBP-E1A blk: inactive

How did CSCC[C@H](NC(=O)[C@H](Cc1c[nH]c2ccccc12)NC(=O)CCNC(=O)OC(C)(C)C)C(=O)N[C@@H](CC(=O)O)C(=O)N[C@@H](Cc1ccccc1)C(N)=O do in these assays?
S2 tox: inactive; ATXN2 expr inh: inactive

Results for CC(=O)O[C@]1(C(C)=O)CC[C@H]2[C@@H]3C=C(C)C4=CC(=O)CC[C@]4(C)[C@@H]3CC[C@@]21C ?
ATXN2 expr inh: inactive

How did CCOC(=O)Cc1nnc(NC(=O)CSc2nnc3c4ccccc4n(C)c3n2)s1 do in these assays?
Six1-Eya2 inh: inconclusive; S2 tox: inactive; HepG2 viability: inactive; ATXN2 expr inh: inactive; TGFb SMAD3 inh: inactive; CtBP-E1A blk: inactive

How did Cc1cc(NC(=O)c2ccoc2C)ccc1Br do in these assays?
Six1-Eya2 inh: inactive; S2 tox: inactive; HepG2 viability: inactive; ATXN2 expr inh: inactive; TGFb SMAD3 inh: 15.8µM; CtBP-E1A blk: inactive

Results for CNc1nc2cc([N+](=O)[O-])c([N+](=O)[O-])cc2nc1NC ?
Six1-Eya2 inh: inactive; S2 tox: inactive; HepG2 viability: inactive; ATXN2 expr inh: inconclusive; TGFb SMAD3 inh: 7.08µM; CtBP-E1A blk: inactive

Results for CCN(Cc1ccncc1)Cc1ccc2c(c1)CN(C(=O)c1ccccc1)CCO2 ?
S2 tox: inactive

How did N#CC1=C(N)n2c(s/c(=C\c3ccco3)c2=O)=C(C#N)C1c1ccco1 (stereo not drawn) do in these assays?
Six1-Eya2 inh: -71; S2 tox: inactive; HepG2 viability: inactive; ATXN2 expr inh: inconclusive; TGFb SMAD3 inh: inactive; CtBP-E1A blk: inconclusive

How did COc1ccc(OCCn2c(C(C)Oc3ccccc3)nc3ccccc32)cc1 (stereo not drawn) do in these assays?
S2 tox: inactive; HepG2 viability: inactive; ATXN2 expr inh: inactive; TGFb SMAD3 inh: 12.6µM

Results for S=c1[nH]nc(-c2ccccn2)n1/N=C/c1cccs1 ?
Six1-Eya2 inh: inconclusive; S2 tox: inactive; HepG2 viability: inactive; ATXN2 expr inh: inactive; TGFb SMAD3 inh: inactive; CtBP-E1A blk: inactive

How did CCCn1c(=O)c2sccc2n2c(CCCC(=O)Nc3ccc(Oc4ccc(Cl)cc4)cc3)nnc12 do in these assays?
HepG2 viability: inactive; TGFb SMAD3 inh: inconclusive

Results for Cc1cc(C(=O)Nc2ccccc2-c2nc(CNC(=O)c3ccc(F)cc3F)c(C)o2)c(C)o1 ?
S2 tox: inactive

What do the screens show for `COc1ccc(Cl)cc1NC(=O)c1ccc2c(c1)CCCN2S(C)(=O)=O`?
S2 tox: inconclusive; HepG2 viability: inactive; ATXN2 expr inh: inactive; TGFb SMAD3 inh: inactive

What do the screens show for `C[C@H](CO)N1C[C@H](C)[C@@H](CN(C)Cc2ccc(Cl)c(Cl)c2)Oc2c(NC(=O)Cc3ccccc3)cccc2C1=O`?
Six1-Eya2 inh: inactive; S2 tox: 14.1µM; HepG2 viability: inactive; ATXN2 expr inh: 28.2µM; TGFb SMAD3 inh: inconclusive; CtBP-E1A blk: inactive

Results for Cc1cccc(NC(=O)c2cc3c(=O)n(Cc4ccco4)ccc3nc2C)c1 ?
HepG2 viability: inactive; TGFb SMAD3 inh: inactive

How did CC(C)C[C@@H](COCc1ccc(Cl)cc1)N1CCN(C(=O)c2ccc(C(F)(F)F)cc2)CCC1=O do in these assays?
Six1-Eya2 inh: inactive; ATXN2 expr inh: inconclusive; CtBP-E1A blk: inactive

Results for COc1ccc(S(=O)(=O)n2oc(=O)cc2-c2ccccc2)cc1 ?
Six1-Eya2 inh: -90; S2 tox: inactive; HepG2 viability: inactive; ATXN2 expr inh: inactive; TGFb SMAD3 inh: inactive; CtBP-E1A blk: -73

How did COc1ccc(C(=O)Nc2ccc3ncccc3c2)cc1 do in these assays?
Six1-Eya2 inh: inactive; S2 tox: inactive; HepG2 viability: inactive; ATXN2 expr inh: 20µM; TGFb SMAD3 inh: inactive; CtBP-E1A blk: inactive

Results for CN1CCC(NCCC(c2ccc(F)cc2)c2ccc(Cl)cc2)CC1 (stereo not drawn) ?
Six1-Eya2 inh: inactive; HepG2 viability: 16µM; ATXN2 expr inh: 25µM; TGFb SMAD3 inh: inconclusive; CtBP-E1A blk: inactive

How did COc1cccc(C2(CC(=O)N3CCCCC3CO)CC(=O)N(C)C2=O)c1 (stereo not drawn) do in these assays?
S2 tox: inactive

What do the screens show for `CCCCCCCCCCOC(=O)Cn1c(COc2ccccc2)[n+](C)c2ccccc21`?
Six1-Eya2 inh: inactive; S2 tox: inconclusive; HepG2 viability: inactive; TGFb SMAD3 inh: 11.2µM

What do the screens show for `O=C1COc2ccc(C(=O)/C=C/c3ccccc3)cc2N1`?
Six1-Eya2 inh: inactive; S2 tox: inactive; HepG2 viability: inactive; ATXN2 expr inh: inactive; TGFb SMAD3 inh: 8.9µM; CtBP-E1A blk: inactive
